# Measured values published in PubChem BioAssay AID1671190 (National Center for Advancing Translational Sciences (NCATS), 2021).
# Among all 580,000 compounds or so, about 6,100 (1.1%) were called active. Inconclusive results (about 15%) are left out. The call rests on the fitted dose curve; in most records, active means well fitted inhibition curve with a large enough effect; inconclusive means small, poorly fitted or top-dose-only effect, or another doubt; inactive means no such curve, though single readings can be large or run the other way. The list comes from a sample in which actives are over-represented; it also holds similar structures and randomly drawn compounds. Entries that show only a call come without a potency.
# Target: Polyunsaturated fatty acid lipoxygenase ALOX12 (Homo sapiens) (UniProt P18054)
# Test: Primary qHTS assay for inhibitors of human arachidonate 12S-lipoxygenase (ALOX12): Round 2
# Conditions: purified 12hLO, xylenol orange hydroperoxide absorbance; series mostly up to 108 µM
# Summary of the method: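 Hydroperoxide product was detected by ferrous iron/xylenol orange as the 573 to 405 nm absorbance ratio. Arachidonic acid at 40 uM (final) was turned over for 30 min at room temperature by 150 nM human 12hLO, pH 7.0 Hepes buffer, after 15 min compound preincubation.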
# Potency means the concentration at half of the fitted maximal effect.
# Sequence of Polyunsaturated fatty acid lipoxygenase ALOX12 (Homo sapiens) (P18054 whole entry, looked up): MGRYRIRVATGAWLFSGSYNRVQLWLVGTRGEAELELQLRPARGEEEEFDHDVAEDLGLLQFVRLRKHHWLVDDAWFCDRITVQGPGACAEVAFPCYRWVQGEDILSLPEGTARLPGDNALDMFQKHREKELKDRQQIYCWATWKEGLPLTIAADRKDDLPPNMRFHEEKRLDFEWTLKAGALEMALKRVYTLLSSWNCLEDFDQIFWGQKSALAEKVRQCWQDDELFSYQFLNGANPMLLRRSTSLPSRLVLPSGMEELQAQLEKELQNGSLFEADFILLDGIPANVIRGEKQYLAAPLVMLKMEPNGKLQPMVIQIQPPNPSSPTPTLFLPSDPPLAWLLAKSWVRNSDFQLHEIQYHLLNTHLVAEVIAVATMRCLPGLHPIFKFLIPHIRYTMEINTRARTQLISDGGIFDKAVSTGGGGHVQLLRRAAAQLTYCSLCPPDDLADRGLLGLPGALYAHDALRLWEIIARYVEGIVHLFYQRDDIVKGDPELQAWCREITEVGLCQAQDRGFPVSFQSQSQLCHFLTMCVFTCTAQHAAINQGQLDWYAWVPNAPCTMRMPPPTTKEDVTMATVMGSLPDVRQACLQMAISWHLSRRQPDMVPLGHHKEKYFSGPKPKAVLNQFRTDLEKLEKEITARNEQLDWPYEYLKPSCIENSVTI
row,Compound,Potency
1,O=[N+]([O-])c1ccccc1CN1C[C@H](O)C[C@H]1c1nc(-c2ccc(F)cc2)no1,39.8 µM (active)
2,COc1ccc(-n2nnc(C(=O)NCc3ccccc3)c2N)cc1OC,inactive
3,N#Cc1ccc(OCC(=O)Nc2nc(-c3ccccn3)cs2)cc1,17.8 µM (active)
4,CN(C)C(=O)c1ccc(OCc2coc(-c3ccccc3)n2)cc1,inactive
5,O=C(CCN1C(=O)c2ccccc2S1(=O)=O)Nc1ccc(S(=O)(=O)N2CCCC2)cc1,inactive
6,CC(C)COC(=O)/C(C#N)=C\c1c[nH]c2ccccc12,inactive
7,CC1(C)[C@H](O[C@H]2O[C@H](C(=O)O)[C@@H](O)[C@H](O)[C@H]2O[C@@H]2O[C@H](C(=O)O)[C@@H](O)[C@H](O)[C@H]2O)CC[C@@]2(C)[C@H]1CC[C@]1(C)[C@H]2C(=O)C=C2[C@H]3C[C@@](C)(C(=O)O)CC[C@]3(C)CC[C@]21C,8.63 µM (active)
8,Cc1cccc(NC(=O)c2ccc3nc(C(C)C)oc3c2)c1C,inactive
9,N#CC1(Nc2ccc3c4c(cccc24)CC3)CCCCC1,31.6 µM (active)
10,CCOC(=O)C1=C(C)NC(=O)NC1c1ccc(C(=O)OC)cc1 (configuration not stated),inactive
11,COC(=O)c1ccc(OC)cc1OCc1ccccc1C#N,inactive
12,O=C(O/N=C1\CCCc2oc3c(c21)CCCC3)c1ccc(Cl)c(Cl)c1,inactive
13,O=C(NS(=O)(=O)c1cccs1)[C@H]1O[C@@H](n2ccc(=O)[nH]c2=O)[C@H](O)[C@@H]1O,31.6 µM (active)
14,COc1ccc(CN2CCN(Cc3cccnc3)CC2)cc1OCc1ccccc1,0.708 µM (active)
15,C=CCOc1cccc(C2NC(=O)c3ccccc3O2)c1 (configuration not stated),inactive
16,COc1ccccc1CNC(=O)c1ncoc1-c1cccc(C)c1,inactive
17,CCc1nc2nc3c(cn2n1)C(=O)CC(c1ccc(Cl)cc1)C3 (configuration not stated),inactive
18,CNc1c(NC(=O)Nc2ccc(F)cc2F)c(=O)oc2ccccc12,inactive
19,O=C(c1ccccc1)c1cccn1CC(=O)N1CCN(c2ccc(F)cc2)CC1,inactive
20,CC(=O)Nc1ccc2c3c(ccc([N+](=O)[O-])c13)CC2,inactive
21,O=C(COC(=O)CNC(=O)C1CCCCC1)NCc1ccccc1,inactive

row,Compound,Potency
1,CC(C(=O)NC(=O)NC1CCCCC1)n1cnc2c1c(=O)n(C)c(=O)n2C (configuration not stated),inactive
2,CC(C)N(C(=O)Cn1c(CN2CCOCC2)nc2ccccc21)c1ccccc1,inactive
3,COc1cccc(CC(=O)N2CCC3(CC2)N=C(c2ccc(Cl)cc2)NO3)c1,inactive
4,CC(C)(C)NC(=O)C(CCc1ccccc1)n1c(=O)c(-c2ccccc2)nc2ccccc21 (configuration not stated),inactive
5,COc1ccc(-c2noc(-c3cc4cc(Cl)ccc4oc3=O)n2)cc1OC,inactive
6,O=C(CCN1CCCCC1)Nc1ccc(F)c(F)c1,inactive
7,COc1ccc(Cc2nnc(SCc3nc4ccccc4c(=O)[nH]3)n2CC(C)C)cc1,inactive
8,O=C(c1cc2ccccc2oc1=O)N(Cc1ccccc1)c1cccc([N+](=O)[O-])c1,inactive
9,Cc1c(Cl)cccc1NC(=S)NCCSc1ccc(Cl)cc1,inactive
10,CC1(C)CC(=O)C(CCS(=O)(=O)OCC(F)(F)C(F)F)(CCS(=O)(=O)OCC(F)(F)C(F)F)C(=O)C1,inactive
11,CC(NC(=O)Cn1nc(C(N)=O)c2ccccc2c1=O)c1ccccc1 (configuration not stated),35.5 µM (active)
12,CCCCCCCCCOc1ccc(C(=O)c2ccccc2)cc1,inactive
13,COc1ccc(CCN2C(=O)c3[nH]nc(-c4ccccc4O)c3C2c2ccc(C)cc2)cc1OC (configuration not stated),inactive
14,CCCCC/C=C/C1=CC(=O)C[C@H](c2ccc(Cl)cc2)C1,35.5 µM (active)
15,CC(=O)Nc1ccc(NC(=O)CSc2nnc(C3CC3)n2-c2ccccc2)cc1,inactive
16,O=C(c1cn[nH]c1)N1CC2(CN(Cc3cccc(Cl)c3)CC2COc2ccccc2)C1 (configuration not stated),inactive
17,Cc1ccc([S+](=O)([O-])N2CCC3(CC2)CC(=O)N(c2ccccc2)c2ccccc2O3)cc1,inactive
18,CCOC(=O)c1c(NC(=O)c2ccc(S(=O)(=O)N3CCCC(C)C3)cc2)sc2c1CCN(C(C)C)C2 (configuration not stated),inactive
19,COc1ccc(Cl)cc1NC(=O)CCc1ncc(-c2ccc(C)cc2)o1,inactive
20,COc1ccc(CNC(=O)C(C)[C@@H]2CCc3c(C)cc(OCCN4CCOCC4)c(C)c3C2)cc1 (some centres not stated),inactive
21,N#CC(C#N)=Cc1ccc(-c2cccc(C(=O)O)c2)o1,inactive

row,Compound,Potency
1,O=C(COC(=O)c1cccc(NS(=O)(=O)c2ccccc2)c1)NCc1cccs1,inactive
2,Cc1cccc(-n2nc(-c3c(C)nc4scc(CC(=O)NCCC(C)C)n4c3=O)cc2C)c1C,inactive
3,O=C(c1ccc2c(c1)OCO2)N1CCC(n2c(=O)[nH]c3ccccc32)CC1,inactive
4,CC(C)OCC(O)Cn1c(NCc2ccccc2)nc2c1c(=O)[nH]c(=O)n2C (configuration not stated),inactive
5,Cc1ccccc1-c1cc(C(=O)NCCN2CCNC2=O)c2c(c1)N(C)CCO2,inactive
6,O=C(Cc1ccc(Cl)cc1)NN=C1CCC(c2ccccc2)CC1 (configuration not stated),inactive
7,CN(CCOc1ccccc1)C(=O)c1cc(-c2ccco2)nc2ccccc12,31.6 µM (active)
8,NC(=O)c1ccc(S(=O)(=O)N2CCN(C(=O)c3cc4c(s3)CCC4)CC2)cc1,inactive
9,Cc1ccc(NC(=O)CCc2nc(C(C)(C)C)no2)nc1,inactive
10,O=C(NC1CCS(=O)(=O)C1)c1cc2ccccc2oc1=O (configuration not stated),inactive
11,COc1ccc(-c2nn(-c3ccccc3)cc2C(=O)NCC(C(C)C)N2CCOCC2)cc1 (configuration not stated),inactive
12,Cc1cccc(Oc2c(C(F)(F)F)oc3cc(OCC(=O)OCCC(C)C)ccc3c2=O)c1,inactive
13,Cc1nccn1-c1ccc(NC(=O)[C@H]2O[C@@H](n3ccc(=O)[nH]c3=O)[C@H](O)[C@@H]2O)cc1,inactive
14,Cc1ccc(-c2noc([C@@H]3Cc4nc[nH]c4CN3C(=O)Nc3ccccc3)n2)cc1,inactive
15,Cc1ccc2[nH]cc(C(C(=O)O)N3CCN(c4ccccc4)CC3)c2c1 (configuration not stated),inactive
16,Cc1ccsc1C1C(C#N)=C(N)OC2=C1C(=O)CC(C)C2 (configuration not stated),inactive
17,CC(=O)N1CCN(C(C(=O)O)c2cn(CCC(=O)O)c3cc(Br)ccc23)CC1 (configuration not stated),inactive
18,C#C[C@]1(O)CC[C@H]2[C@@H]3CCC4=CC(=O)CC[C@@H]4[C@H]3CC[C@@]21CC,inactive
19,O=C(NC(Cc1ccccc1)C(=O)O)c1cccc(C(F)(F)F)c1 (configuration not stated),inactive
20,Cn1c(=O)c2c(ncn2CCC(=O)NCc2ccc(F)cc2)n(C)c1=O,inactive
